For five compounds, growth results are on record in PubChem BioAssay (NCI).

The panel holds about 83,000 compounds, 20% with a hit somewhere; the sample as a whole holds those more often.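 Cell lines were cultured in 96-well plates, exposed to a single compound concentration, and assessed for percent growth 48 hours later.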 Calls of active or inactive are those of the source. The calls were made as follows: active = growth percent below 10; inactive = the rest.

The experiment concerns MDA-MB-468 breast. The experiment can be described thus: NCI-60 one-dose screen, 48 h (100 = growth as untreated, 0 = no growth, -100 = all killed). As to conditions: 10 µM unless noted.
Take `CC/C=C\CCC/C=C1/C(=O)C=C[C@@H]1C/C=C\CCCC(=O)OC`: the growth was 68.7% (inactive). For the compound `COc1ccc(C(=O)/C=C/c2c(OC)cc(OC)cc2OC)c(OC)c1`, the growth is -25.1% (active). Consider `CN1C(=O)C(C2=NNC(c3ccccc3C(=O)O)C2)C(=O)N(C)C1=O` (stereo not given), for which the growth was 96.4% (inactive). Regarding `CCOC(=O)N1C/C(=C/c2ccc(F)cc2)C(=O)/C(=C/c2ccc(F)cc2)C1`, the growth is -55.6% (active).

Take `C#CC#CC#CC#CC#CC#CC#CC#CC[C@@H]1OC[C@@H](COC(=O)O[C@@H](C(=O)O[C@H]2C[C@@]3(O)[C@@H](OC(=O)c4ccccc4)[C@@H]4[C@]5(OC(C)=O)CO[C@@H]5C[C@H](O)[C@@]4(C)C(=O)[C@H](OC(C)=O)C(=C2C)C3(C)C)[C@@H](NC(=O)c2ccccc2)c2ccccc2)O1`: the growth is -4.7% (active).
